Screens: PubChem, Broad Institute
Only a selection was taken, and hits are over-represented in it overall.
Rtt109 Vps75: C. albicans Rtt109 histone acetyltransferase inhibition; 0.16% of 330,000 active; purified Rtt109/Vps75, ThioGlo CoA-SH fluorescence, 4 h; inhibition, % at 34.9 µM; Q5AAJ8;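 active means inhibition of at least 50% in every replicate; inconclusive means best replicate reaches 50% inhibition but some replicates fall short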
Target sequence (Q5AAJ8 whole entry, looked up): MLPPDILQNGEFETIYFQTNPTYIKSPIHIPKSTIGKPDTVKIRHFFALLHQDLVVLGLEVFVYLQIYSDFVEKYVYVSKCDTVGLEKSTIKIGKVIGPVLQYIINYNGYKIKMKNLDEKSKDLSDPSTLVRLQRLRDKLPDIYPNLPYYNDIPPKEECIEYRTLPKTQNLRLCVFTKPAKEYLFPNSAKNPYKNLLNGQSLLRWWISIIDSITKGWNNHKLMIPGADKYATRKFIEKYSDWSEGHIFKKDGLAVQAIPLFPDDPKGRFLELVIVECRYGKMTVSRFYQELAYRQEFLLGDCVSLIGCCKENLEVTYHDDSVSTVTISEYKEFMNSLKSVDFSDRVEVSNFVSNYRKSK
Glyco luc inh: blocks N-linked glycosylation in D54 reporter cells; D54 ERlucT glycosylation luciferase reporter, 24 h; percent of 100 nM tunicamycin response; 0.23% of 360,000 active; reporter increase, % at 12.5 µM;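 active means mean luciferase reporter signal, scaled so untreated is 0 and the glycosylation-blocking control 100, at or above a set limit in every replicate; inconclusive means mean reaches the limit but not every replicate does; inactive means mean below the limit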;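 further: luciferase carries N-glycosylation sites so blocking glycosylation raises the light; 0% = median of neutral control wells and 100% = median of 100 nM tunicamycin wells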
PglD DTNB: PglD (C. jejuni) enzyme inhibition; purified PglD enzyme, DTNB colorimetric CoA detection; 0.098% of 360,000 active; inhibition, % at 12.5 µM; in the data active means inhibition above about 16%, passing the limit was not always enough; inconclusive means no clear call, values can overlap the other calls
DENV2 CPE: protects cells from dengue virus 2 cytopathic effect; 1.7% of 350,000 active; CPE inhibition, % at 9.99 µM; AID 651640; DENV2-infected cells, cytopathic effect rescue, plate reader; in the data active means CPE inhibition above about 20%, passing the limit was not always enough; inconclusive means no clear call, values can overlap the other calls; tested in BHK-21 cells;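 further: 0% = median of neutral control wells and 100% = median of positive control wells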
* = called active by the depositor; ? = inconclusive; . = no result given.

SMILES | Rtt109 Vps75 | Glyco luc inh | PglD DTNB | DENV2 CPE
Cc1ccc(C)c(C(Nc2ccccc2)c2ccc3ccc(C)nc3c2O)c1 (stereo not drawn) | . | . | . | 22.5*
CCCNC(=O)C[C@@H]1C[C@H]2c3cc(NC(=O)NC4CCCC4)ccc3O[C@H]2[C@@H](CO)O1 | . | . | 4.7 | -2.4
C=CS(=O)(=O)c1c2cc(OC)ccc2nc2ccc(OC)cc12 | -0.7 | 53.1* | . | 7.3
NC1=NC(=O)/C(=C/c2ccc(Br)cc2)S1 | 1.3 | 0.3 | -5.3 | -2.3
C[C@H]1CCCCO[C@H](CN(C)C(=O)CCCN(C)C)[C@@H](C)CN([C@@H](C)CO)C(=O)c2cc(N(C)C)ccc2O1 | . | . | 4.1 | ?
C[C@@H]1CN([C@H](C)CO)C(=O)Cc2cc(NC(=O)CCC(F)(F)F)ccc2O[C@H]1CN(C)Cc1ccc(Oc2ccccc2)cc1 | . | . | 1.0 | 3.4
O=C(C1CCCC1)N1CCCCN2[C@H](CO)[C@H](c3ccc(C#CC4CC4)cc3)[C@@H]2C1 | . | . | 2.7 | 7.9
COC(=O)C[C@@H]1OC[C@H](Cc2ccccc2)N1S(=O)(=O)c1ccc(C)cc1 | . | . | . | 20.6*
C[C@@H]1CN([C@H](C)CO)C(=O)c2cc(NC(=O)CCCN(C)C)ccc2O[C@@H](C)CCCCO[C@H]1CN(C)S(=O)(=O)c1cccs1 | . | . | . | 34.3*
O=C(C1CC1)N1C[C@H]2[C@@H](c3ccccc31)[C@H](CO)N2C(=O)Cc1ccccn1 | . | . | -3.0 | 62.9*
O=S(=O)(N[C@@H]1CC[C@H](CCn2cc(-c3cccnc3)nn2)O[C@H]1CO)c1ccccc1 | . | . | 1.6 | 14.7
C[C@@H]1CN([C@H](C)CO)C(=O)Cc2cc(NS(=O)(=O)c3ccc(Cl)cc3)ccc2O[C@@H]1CN(C)C(=O)Nc1ccccc1 | . | . | 2.7 | 26.8*
O=C(CCN1CCCCC1)NCC[C@H]1CC[C@H](NC(=O)Nc2ccc(Cl)cc2)[C@H](CO)O1 | . | . | 1.1 | 12.3
C[C@H](CO)N1C[C@H](C)[C@@H](CN(C)S(=O)(=O)c2ccccc2)Oc2ccc(NC(=O)CCCCCC(=O)Nc3ccccc3N)cc2C1=O | . | . | . | 0.9
S=C1NC[C@H](Cc2ccccc2)N1CC1CCN(CCCCc2ccccc2)CC1 | -3.2 | 0.5 | 0.4 | 5.2
CCC(=O)N1CC2(C1)[C@H](c1ccc(-c3cccc(F)c3)cc1)[C@@H](CO)N2CC1CC1 | . | . | . | 3.3
CNC[C@@H]1Oc2c(NS(=O)(=O)c3ccc(F)cc3)cccc2C(=O)N([C@H](C)CO)C[C@H]1C | . | . | 12.3 | 21.2*
C[C@@H]1CN([C@H](C)CO)C(=O)Cc2cc(NS(=O)(=O)c3ccc(F)cc3)ccc2O[C@@H]1CN(C)S(C)(=O)=O | . | . | 4.2 | 30.8*
CCOc1cc(CNCCN2CCOCC2)ccc1OCc1ccccc1Cl | 15.0 | -2.7 | 3.6 | 28.9*
COc1ccc([N+](=O)[O-])cc1NC(=O)/C=C/C(=O)O | -2.2 | 2.1 | 1.5 | 65.9*
O=C(C[C@H]1CC[C@@H](NC(=O)CC2CC2)[C@@H](CO)O1)NCC(F)(F)F | . | . | 2.0 | 1.5
NC(N)=N/N=C/c1ccc2cccc(OCc3ccccc3)c2n1 | -8.3 | 29.1* | . | 1.8
COc1ccccc1CN1CC(C(=O)N(C)CCCn2nc(C)cc2C)CCC1=O (stereo not drawn) | -0.4 | -3.7 | -3.5 | 51.5*
CC1(C)CC(=O)C2=C(C1)Nc1cc3c(cc1C2c1ccc(F)cc1)OCO3 (stereo not drawn) | 4.3 | -1.3 | 3.1 | .
Cc1noc(C)c1S(=O)(=O)N(C)C[C@@H]1OCCCC[C@H](C)Oc2ccc(NC(=O)Nc3ccccc3)cc2C(=O)N([C@@H](C)CO)C[C@H]1C | . | . | 1.3 | -1.1
SMILES | Rtt109 Vps75 | Glyco luc inh | PglD DTNB | DENV2 CPE
CCC(=O)N1CC2(C1)[C@@H](c1ccc(-c3cccc(C)c3)cc1)[C@@H](CO)N2S(C)(=O)=O | . | . | . | 27.2*
CCCn1c(=S)[nH]c2cc(C(=O)NCc3ccccc3OC)ccc2c1=O | . | 1.0 | 1.9 | 2.4
COc1c(Br)cc(Br)cc1/C=N/NC(=O)c1cccnc1 | -4.0 | 30.2* | -2.7 | -1.5
COc1cc(CNc2nccn3ccnc23)cc(OC)c1 | . | -1.2 | -2.3 | 36.3*
CCC(=O)N1CC(=O)N2[C@@H](CO)[C@@H](c3ccc(C#CC(C)C)cc3)[C@@H]2C1 | . | . | . | 4.8
C[C@H]1[C@@H](Cc2cc(Cl)cc(Cl)c2)N(c2ccccc2)c2ccccc2CN1Cc1ccccc1 | . | . | . | 43.4*
O=C(Nc1cccc2ccccc12)c1ccc([N+](=O)[O-])o1 | 7.1 | 27.5* | -2.1 | 13.9
